Compounds without any hit were thinned out: in the full panel of roughly 83,000, 20% have a hit.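 The test compound was applied at a single concentration to cells in 96-well plates for 48 hours, and percent growth was recorded.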 The source made the active and inactive calls. The calls were made as follows: active = growth percent below 10; inactive = the rest.

The test concerns KM12 colon. Nature of the test: NCI-60 one-dose screen, 48 h (100 = growth as untreated, 0 = no growth, -100 = all killed). The conditions noted are these: 10 µM unless noted.
On to `O=C1Nc2ccccc2/C1=C/c1cn(C(=O)c2c(Cl)cccc2Cl)c2ccccc12`, for which the growth was 54.8% (inactive).
With `N=C1CCC(=N)c2c1c(O)c1ccccc1c2O`, the growth was 96.8% (inactive).
On to `Cc1ccc(S(=O)(=O)N/N=C\c2cc(Cl)ccc2O)cc1`, for which the growth was 108% (inactive).
The value for `COc1ccc(-c2[nH]c(=S)n(C(CC3(C)NCC(=O)N3n3c(-c4ccccc4)cc(C)nc3=S)c3ccc(OC)cc3)c(=O)c2Br)cc1` (stereo unspecified) was 37% (inactive); that for `COc1cc(N2C(=O)c3nccnc3C2=O)cc(OC)c1OC` was 110% (inactive).
As to `COc1ccc(Cl)cc1NC(=O)C(Br)C(Br)C(=O)O` (stereo unspecified), the growth is 83.2% (inactive).
As for `O=c1oc2ccccc2c(Cl)c1Cl`, the growth was 83.6% (inactive).
Turning to `COc1ccc(NC(=O)CSc2nnc(-c3cc(-c4ccc(S(N)(=O)=O)cc4)nc4ccccc34)n2-c2ccccc2)cc1`, the growth is 92.7% (inactive).
For the compound `CCC(CO)Nc1nc2ccc(Cl)cc2c2ccccc12` (stereo unspecified), the growth is 45.7% (inactive).
The value for `Cc1ccc(C2SCC(=O)N2Cc2ccccc2)cc1` (stereo unspecified) was 102% (inactive); that for `N#C/C(=C\c1ccc(-c2ccccc2F)o1)c1nc(-c2ccco2)cs1` was 63.9% (inactive).

The record behind these values is PubChem BioAssay (NCI).
